This note sets out measurements from PubChem BioAssay.

Calls of active or inactive are those of the source.

The nature of assay [1]: binders of probe aFSTL3 on microarray, primary screen, stem cell growth factor project, biochemical, small-molecule microarray, fluorescence 635/667 (AID 1064).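 Note: measures binding of the biotinylated anti-FSTL3 antibody to printed compounds.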 The following applies: higher = more signal.
Assay [2] in a line: binders from COS7 lysate, DM2A8 probe, primary screen, torsin A project, cell lysate, small-molecule microarray, fluorescence 635/667 (AID 1065). The following applies: higher = more signal, COS7 lysate expressing mutant human TOR1A.
Assay [3] is described as follows: binders of probe aFGF2 on microarray, primary screen, stem cell growth factor project, biochemical, small-molecule microarray, fluorescence 635/667 (AID 1067).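 Note: measures binding of biotinylated aFGF2 protein to printed compounds on slides; z-score merges feature fluorescence and signal-to-noise across triplicate slides.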 The following applies: higher = more signal.
Assay [4] is described as follows: binders of probe aFGF10 on microarray, primary screen, stem cell growth factor project, biochemical, small-molecule microarray, fluorescence 635/667 (AID 1071).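 Note: score merges 667 nm spot intensity and signal to noise from triplicate slides.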 The following applies: higher = more signal.
Assay [5] addresses Neurogenic locus notch homolog protein 2 (Homo sapiens) (UniProt Q04721). Put plainly: Notch2 binders on small-molecule microarrays, primary screen, biochemical, small-molecule microarray, 635 nm fluorescence, stem cell growth factors (AID 1073). The following applies: Notch2 binding, higher = more signal.
Assay [6] concerns the target Pro-neuregulin-1, membrane-bound isoform (Homo sapiens) (UniProt Q02297). Put plainly: NRG1 binders on small-molecule microarrays, primary screen, psychiatric disease protein project, biochemical, small-molecule microarray, fluorescence 635/667 (AID 1075).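 Note: score combines 667 nm spot fluorescence with signal to noise.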 The following applies: NRG1 binding, 635 nm fluorescence, higher = more signal.
Assay [7] relates to Neuregulin-1 EGF-like domain. Put plainly: binders of neuregulin-1 EGF-like domain, primary screen, biochemical, small-molecule microarray, 635 nm fluorescence (AID 1081).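 Note: binding of the protein to compounds printed on small-molecule microarray slides.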 The following applies: small-molecule microarray binding, higher = more signal.
Assay [8] in a line: FRG1 promoter luciferase signal modulators, primary screen, FRG1 inhibition for FSHD, cell-based, C2C12 myotubes, firefly/Renilla luciferase, luminescence (AID 1084). The following applies: higher = more signal, called active from +8 up or from −8 down.
A short description of assay [9]: binders of probe aFST on microarray, primary screen, stem cell growth factor project, biochemical, small-molecule microarray, fluorescence 635/667 (AID 1086).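 Note: score merges 667 nm fluorescence with signal-to-noise of each printed compound spot.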 The following applies: higher = more signal.
Assay [10] in a line: binders of probe aHhip on microarray, primary screen, stem cell growth factor project, biochemical, small-molecule microarray, fluorescence 635/667 (AID 1087).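 Note: score merges spot fluorescence at 667nm with spot signal to noise ratio.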 The following applies: higher = more signal.
Assay [11] relates to PRMT1 (protein arginine N-methyltransferase 1). Put plainly: PRMT1 binders on small-molecule microarrays, primary screen, biochemical, small-molecule microarray, 635 nm fluorescence (AID 1088).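 Note: binding of Prmt1 protein to compounds spotted on small-molecule microarray slides.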 The following applies: small-molecule microarray binding, higher = more signal.
The nature of assay [12]: yeast growth modulation, basal conditions, primary screen, YJM789 clinical isolate, OD600, 24 h (AID 1089).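 Note: growth of clinical yeast isolate S. cerevisiae YJM 789 seeded 1000 cells per well; test concentration not given here.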 The following applies: S. cerevisiae YJM789 growth, higher = more signal, called active from +8 up or from −8 down.
Assay [13] can be described thus: fission yeast growth modulation, primary screen, strain 972, OD600, 24 h, no modulator (AID 1090).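 Note: basal condition with compound alone and no growth modifier present; test concentration not given here.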 The following applies: S. pombe 972 growth, higher = more signal, called active from +8 up or from −8 down.
Assay [14] in a line: S. cerevisiae growth modulation with rapamycin, primary screen, strain BY4716, OD600, 96 h (AID 1091). Note: test concentration not given here. The following applies: higher = more signal, called active from +8 up or from −8 down.
Assay [15] deals with Torsin-1A-interacting protein 2 (Homo sapiens) (UniProt Q8NFQ8). Put plainly: LULL1 binders on small-molecule microarray, primary screen, cell lysate, human LULL1 lysate, 635/667 nm fluorescence (AID 1092).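 Note: probe is lysate of COS7 cells overexpressing human LULL1; score merges per-feature 667 nm fluorescence with signal-to-noise.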 The following applies: hLULL1 lysate binding, 635 nm fluorescence, higher = more signal.
Chain of Torsin-1A-interacting protein 2 (Homo sapiens) (Q8NFQ8 whole entry, looked up): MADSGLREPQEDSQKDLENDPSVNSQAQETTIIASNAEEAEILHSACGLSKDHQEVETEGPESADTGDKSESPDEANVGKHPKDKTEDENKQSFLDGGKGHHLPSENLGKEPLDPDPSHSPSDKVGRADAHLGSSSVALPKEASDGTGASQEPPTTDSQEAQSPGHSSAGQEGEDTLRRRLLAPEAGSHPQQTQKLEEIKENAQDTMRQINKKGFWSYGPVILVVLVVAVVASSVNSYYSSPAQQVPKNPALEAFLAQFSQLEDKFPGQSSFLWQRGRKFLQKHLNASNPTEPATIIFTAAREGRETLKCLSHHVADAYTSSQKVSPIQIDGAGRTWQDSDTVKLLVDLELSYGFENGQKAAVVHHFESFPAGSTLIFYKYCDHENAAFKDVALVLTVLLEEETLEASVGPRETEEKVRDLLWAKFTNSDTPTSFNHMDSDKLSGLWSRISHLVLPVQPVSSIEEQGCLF
A short description of assay [16]: E. coli growth modulation, two-sided OD650, primary screen, E. coli filamentation project, strain DRC41, 24 h (AID 1093).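 Note: MC1000 strain lacking acrAB efflux and sulA so SOS filamentation is blocked; test concentration not given here.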 The following applies: OD650, 24 h, higher = more signal, called active from +8 up or from −8 down.
Assay [17] in a line: small-molecule microarray binders of probe aLefty2, primary screen, biochemical, biotinylated probe, 635/667 nm fluorescence (AID 1094).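 Note: score merges spot fluorescence near 667 nm with spot signal-to-noise ratio.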 The following applies: higher = more signal.
Assay [18] relates to Noggin (protein binding on small-molecule microarray). Put plainly: Noggin binders on small-molecule microarray, primary screen, biochemical, 635/667 nm fluorescence (AID 1095).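 Note: score merges 667 nm feature fluorescence with signal to noise over triplicate slides.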 The following applies: 635 nm fluorescence, higher = more signal.
The target of assay [19] is Neurogenic locus notch homolog protein 3 (Homo sapiens) (UniProt Q9UM47). Put plainly: NOTCH3 binders on small-molecule microarray, primary screen, biochemical, 635/667 nm fluorescence (AID 1096). The following applies: NOTCH3 binding, 635 nm fluorescence, higher = more signal.
Chain of Neurogenic locus notch homolog protein 3 (Homo sapiens) (Q9UM47 whole entry, looked up): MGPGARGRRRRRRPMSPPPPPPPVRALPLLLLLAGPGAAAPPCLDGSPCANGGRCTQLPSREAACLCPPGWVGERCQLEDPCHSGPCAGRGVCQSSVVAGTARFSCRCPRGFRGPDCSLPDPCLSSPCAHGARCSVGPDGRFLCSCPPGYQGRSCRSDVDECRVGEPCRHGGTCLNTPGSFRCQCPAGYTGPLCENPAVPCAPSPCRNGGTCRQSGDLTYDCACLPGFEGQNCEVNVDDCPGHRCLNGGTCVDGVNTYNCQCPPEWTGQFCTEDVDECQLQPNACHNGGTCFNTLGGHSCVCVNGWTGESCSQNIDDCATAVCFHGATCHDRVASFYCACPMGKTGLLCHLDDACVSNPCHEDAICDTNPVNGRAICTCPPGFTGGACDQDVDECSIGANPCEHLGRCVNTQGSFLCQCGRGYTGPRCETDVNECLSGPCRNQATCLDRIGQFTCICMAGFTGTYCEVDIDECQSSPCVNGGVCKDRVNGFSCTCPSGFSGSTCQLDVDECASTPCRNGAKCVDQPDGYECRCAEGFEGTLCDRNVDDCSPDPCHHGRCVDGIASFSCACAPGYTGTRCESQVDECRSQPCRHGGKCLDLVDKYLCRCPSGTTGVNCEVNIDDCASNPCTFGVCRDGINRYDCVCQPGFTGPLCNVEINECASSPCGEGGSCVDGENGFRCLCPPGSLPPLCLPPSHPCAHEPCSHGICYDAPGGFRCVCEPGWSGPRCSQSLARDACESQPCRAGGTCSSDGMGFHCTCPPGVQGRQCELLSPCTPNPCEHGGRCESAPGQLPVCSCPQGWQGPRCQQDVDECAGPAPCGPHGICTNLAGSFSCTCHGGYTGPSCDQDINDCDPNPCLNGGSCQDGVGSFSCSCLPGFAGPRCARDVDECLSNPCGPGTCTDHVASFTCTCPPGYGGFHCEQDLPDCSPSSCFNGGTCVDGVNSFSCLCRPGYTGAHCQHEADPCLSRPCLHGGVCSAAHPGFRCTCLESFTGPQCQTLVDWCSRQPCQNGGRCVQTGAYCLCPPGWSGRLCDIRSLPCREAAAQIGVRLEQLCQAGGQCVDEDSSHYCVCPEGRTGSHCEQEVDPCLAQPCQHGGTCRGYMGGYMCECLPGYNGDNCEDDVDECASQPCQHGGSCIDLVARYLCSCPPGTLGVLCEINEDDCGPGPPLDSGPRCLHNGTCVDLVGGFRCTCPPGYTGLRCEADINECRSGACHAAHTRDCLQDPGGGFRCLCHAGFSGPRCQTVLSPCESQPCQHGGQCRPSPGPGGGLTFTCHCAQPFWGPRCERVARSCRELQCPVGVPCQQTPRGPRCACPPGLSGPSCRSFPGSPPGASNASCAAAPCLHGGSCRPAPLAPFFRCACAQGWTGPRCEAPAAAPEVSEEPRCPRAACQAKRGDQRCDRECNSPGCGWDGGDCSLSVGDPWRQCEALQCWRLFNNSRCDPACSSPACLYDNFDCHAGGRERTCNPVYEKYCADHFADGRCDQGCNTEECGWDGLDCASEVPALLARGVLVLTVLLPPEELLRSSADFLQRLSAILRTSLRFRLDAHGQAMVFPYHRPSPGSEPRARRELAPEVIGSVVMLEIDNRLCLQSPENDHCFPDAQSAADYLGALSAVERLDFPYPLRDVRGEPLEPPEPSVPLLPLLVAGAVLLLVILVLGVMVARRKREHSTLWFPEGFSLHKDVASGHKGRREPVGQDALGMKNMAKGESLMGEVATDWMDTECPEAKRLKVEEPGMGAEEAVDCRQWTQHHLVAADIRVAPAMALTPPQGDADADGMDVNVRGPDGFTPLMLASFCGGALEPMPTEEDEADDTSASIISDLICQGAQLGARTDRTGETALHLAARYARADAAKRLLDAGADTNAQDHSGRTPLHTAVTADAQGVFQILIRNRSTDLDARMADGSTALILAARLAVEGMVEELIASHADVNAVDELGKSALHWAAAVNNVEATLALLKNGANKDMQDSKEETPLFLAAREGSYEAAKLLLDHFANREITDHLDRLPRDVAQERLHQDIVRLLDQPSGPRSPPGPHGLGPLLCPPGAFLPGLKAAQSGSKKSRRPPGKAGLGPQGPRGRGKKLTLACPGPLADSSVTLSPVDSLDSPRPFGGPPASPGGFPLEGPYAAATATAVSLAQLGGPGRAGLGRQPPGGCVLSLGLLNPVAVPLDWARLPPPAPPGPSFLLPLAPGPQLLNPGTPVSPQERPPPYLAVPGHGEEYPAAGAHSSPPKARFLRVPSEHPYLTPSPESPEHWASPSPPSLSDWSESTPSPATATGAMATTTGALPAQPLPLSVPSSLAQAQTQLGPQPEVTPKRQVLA
The nature of assay [20]: small-molecule microarray binders of probe aEGFR, primary screen, biochemical, biotinylated probe, 635/667 nm fluorescence (AID 1097).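 Note: probe is a biotinylated anti-EGFR antibody binding compounds printed on slides; score combines fluorescence near 667 nm and signal to noise of each spot.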 The following applies: higher = more signal.

Chain of Pro-neuregulin-1, membrane-bound isoform (Homo sapiens) (Q02297 whole entry, looked up, the tested form may be a part, canonical isoform): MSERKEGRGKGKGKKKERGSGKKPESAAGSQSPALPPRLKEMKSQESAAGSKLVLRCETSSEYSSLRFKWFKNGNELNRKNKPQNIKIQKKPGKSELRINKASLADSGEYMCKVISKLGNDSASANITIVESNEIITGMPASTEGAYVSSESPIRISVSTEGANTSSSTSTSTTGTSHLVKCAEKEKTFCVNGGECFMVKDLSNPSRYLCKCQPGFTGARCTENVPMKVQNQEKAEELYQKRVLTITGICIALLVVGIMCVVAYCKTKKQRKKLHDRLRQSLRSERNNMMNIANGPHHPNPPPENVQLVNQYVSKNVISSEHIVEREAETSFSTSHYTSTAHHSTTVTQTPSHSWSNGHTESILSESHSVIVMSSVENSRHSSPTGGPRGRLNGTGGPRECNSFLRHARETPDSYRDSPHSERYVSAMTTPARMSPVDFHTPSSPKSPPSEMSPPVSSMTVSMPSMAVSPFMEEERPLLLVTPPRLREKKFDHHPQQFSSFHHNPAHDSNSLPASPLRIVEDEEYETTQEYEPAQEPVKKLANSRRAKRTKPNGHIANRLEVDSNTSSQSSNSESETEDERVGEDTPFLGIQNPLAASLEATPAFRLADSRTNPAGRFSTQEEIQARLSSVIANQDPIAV

Take `CN1C(=O)C2C(C3CC3)C=C3CN(Cc4cccc(Cl)c4)[C@@H]([C@@H](O)Cc4ccccc4)C3C2C1=O` (stereo not given in full): the composite z-score was -0.357 in assay [1]; 0.268 in [2]; -0.229 in assay [3]; 0.0719 in [4]; 0.999 in assay [5]; 1.03 in assay [6]. In addition, the composite z-score in [7] is 1.23; in assay [9], -0.156; in assay [10] it was 0.0854; in assay [11] it was 1.57; in assay [15], 2.94; in assay [17], -0.126. In addition, the values for the composite z-score in assay [18], in assay [19] and in [20] were 1.23, 1.15 and -0.0679, respectively. Moreover, the z-score in [8] was -1.31 (inactive); in assay [12] it was 0.347 (inactive); in assay [13], -1.87 (inactive); in [14], -0.539 (inactive); in assay [16], 1.71 (inactive).

Regarding `CN(C)C(=O)[C@@]1(Cc2ccccc2CN=[N+]=[N-])COC(c2ccc(OCCCO)cc2)=N1`, the composite z-score in [1] is 0.695; in assay [2] it was -0.445; in assay [3], -0.085; in assay [4], -0.0663; in [5], 0.0696; in assay [6] it was 1.63. In addition, the composite z-score is 1.1 in assay [7]; 0.681 in assay [9]; -0.134 in [10]; 0.688 in assay [11]; 2.65 in [15]; 0.0781 in assay [17]. For the same compound, the composite z-score was -0.543 in [18], 0.132 in [19] and -0.152 in assay [20]. Besides, the z-score was -2.47 (inactive) in [8]; -0.352 (inactive) in assay [12]; -7.06 (inactive) in assay [13]; 31.3 (active) in assay [14]; 2.21 (inactive) in [16].

As for `CC(C)(C)N1CC=CC23O[C@@H]4C=CCCOC(=O)C4[C@H]2C(=O)N(CCCCCCO)[C@@H]3C1=O` (stereo not given in full), the composite z-score in [1] was -0.0477; in assay [2], -1.39; in assay [3], -0.0628; in assay [4] it was 0.0493; in assay [5] it was -0.615; in assay [6], 1.36. Further, the composite z-score in assay [7] is 1.56; in assay [9], -0.0273; in assay [10], -0.236; in [11], 0.647; in [15] it was 3.16; in assay [17], -0.171. The composite z-score in assay [18] is -0.679; in assay [19], 0.123; in assay [20], -0.238. Also, the z-score in assay [8] was 0.908 (inactive); in assay [12] it was -0.0623 (inactive); in assay [13], -0.563 (inactive); in assay [14], 0.352 (inactive); in [16], -0.2 (inactive).

On to `CN1C(=O)C2C(C1=O)C1C=C(c3ccc(CO)cc3)C2C(C2CC2)N1C` (stereo not given), for which the composite z-score in assay [1] is -0.23; in assay [2], 0.388; in [3] it was -0.0932; in assay [4], 0.0656; in assay [5], -0.337; in [6] it was 1.16. Further, the composite z-score in assay [7] was 0.811; in assay [9], -0.176; in [10], 0.0749; in assay [11], -0.346; in assay [15], 0.956; in assay [17], -0.209. Besides, the composite z-score in assay [18] is 0.102; in assay [19], -0.414; in assay [20], -0.229. The z-score in assay [8] is 0.0916 (inactive); in [12], 0.724 (inactive); in assay [13], -1.36 (inactive); in assay [14], 2.59 (inactive); in [16], 0.689 (inactive).

For the compound `Cc1ccc(S[C@]2(C(=O)NCCCN(C)C)CC(=O)N(C3Cc4ccccc4C3)[C@@H]2c2ccc(CO)cc2I)cc1`, the composite z-score is 0.533 in assay [1]; -0.602 in assay [2]; -0.0281 in assay [3]; -0.25 in [4]; 0.0374 in assay [5]; 1.88 in assay [6]. For the same compound, the composite z-score in [7] was 0.522; in assay [9], 0.404; in assay [10] it was -0.0373; in assay [11], 0.961; in [15] it was 1.14; in assay [17], -0.035. Also, the composite z-score in assay [18] was -0.978; in assay [19], -0.105; in [20], -0.0828. The z-score is -0.967 (inactive) in [8]; -0.471 (inactive) in assay [12]; -2.87 (inactive) in assay [13]; 1.32 (inactive) in [14]; -0.42 (inactive) in assay [16].
